L3MBTL1 block – L3MBTL1 (human) inhibition. AlphaScreen L3MBTL1–H3K9me1 peptide binding. Potency, µM (series often up to 57.1 µM), without a hit: at the highest dose activity, negative = inhibition, hits mostly inhibitors. 230,000 compounds, 0.66% hits. AID 485360; further: on the % scale 0 is the no-effect control and ±100 the full control effect; nearly all actives have a fitted effect of over 60% in size
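L3MBTL1 (50 nM) pre-complexed 30 min with biotinylated H3(1-15)K9me1 peptide (75 nM), then compounds added for 30 min at room temperature; AlphaScreen streptavidin donor/nickel chelate acceptor beads (10 ug/mL final) read after 30 min dark incubation.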
G9a block – inhibitors of human histone lysine methyltransferase G9a; Q96KQ7; G9a H3K9 monomethylation, AlphaScreen, 2 h; Potency, µM (top dose mostly 102 µM), for the others: top-dose activity, negative = inhibition, hits mostly inhibitors; 350,000 compounds, 8.8% hits; AID 504332; further: on the % scale 0 is the no-effect control and ±100 the full control effect; nearly all actives have a fitted effect of over 75% in size
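G9a (20 nM) was preincubated 15 min with compound, then reacted 2 h at room temperature with 500 nM biotin-H3K9 peptide and 20 µM SAM. Monomethyl-H3K9 detected by AlphaScreen using anti-H3K9me1 antibody.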
Sfp PPTase inh – blocks B. subtilis Sfp PPTase activity; Potency, µM, for inactives: largest response in the series, negative = inhibition, usual class: inhibitors; Q9F4F7; Biochemical Sfp PPTase activity, qHTS; AID 1490; 310,000 compounds, 3.5% hits;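 further: the enzyme is Sfp with the accession as filed and its product quenches rhodamine fluorescence; 0% = enzyme reaction without inhibitor and -100% = no enzyme wells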
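Compounds were incubated with enzyme (final 15 nM) for 15 min at room temperature before substrate addition started the reaction. Fluorescence at 525 nm excitation, 598 nm emission was recorded immediately and after 30 minutes.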
BAZ2B block – BAZ2B (human) inhibition; Q9UIF8; AlphaScreen BAZ2B-H3K14Ac peptide displacement; Potency, µM (doses to about 114 µM), without a hit: at the highest dose activity change, negative = inhibition, most hits filed as inhibitors; 360,000 compounds, 4.4% hits; AID 504333; further: on the % scale 0 is the no-effect control and ±100 the full control effect; nearly all actives have a fitted effect of over 60% in size
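AlphaScreen displacement: compounds (up to 110uM) incubated 30 min at room temperature with a preformed 50 nM BAZ2B/50 nM biotinylated H3K14Ac peptide complex in PBS pH 7.4 with Tween-20. Donor and acceptor beads at 10 ug/mL final added, 20 min light-protected before reading.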
HP1b chromo inh – inhibitors of HP1-beta chromodomain binding to methylated histone tails; AlphaScreen HP1-beta / biotin-H3K9me3 peptide binding; Potency, µM (highest dose often 114 µM), inactives show top-dose activity change, negative = inhibition, hits mostly inhibitors; P83916; 390,000 compounds, 0.56% hits; further: nearly all actives have a fitted effect of over 70% in size
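AlphaScreen: HP1-beta (50 nM) preformed 30 min with biotin-H3(1-18)K9me3 peptide (50 nM) in PBS pH 7.4, 0.01% Tween-20. Compound added for 30 min at RT, then streptavidin donor/nickel chelate acceptor beads (10 ug/mL) for 30 min.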
JMJD2A Tudor – blocks the human JMJD2A Tudor domain. O75164. Potency, µM (series often up to 114 µM), for inactives: top-dose activity change, negative = inhibition, most hits filed as inhibitors. 390,000 compounds, 4.4% hits. AID 504339. AlphaScreen JMJD2A-Tudor / H3K4me3 peptide binding; further: on the % scale 0 is the no-effect control and ±100 the full control effect; nearly all actives have a fitted effect of over 50% in size
Starred values were filed as active, the others as inactive; [ ] = another dose, or the depositor's remark. A selection: hits, their analogues and other compounds. The true share with any hit is near 12%. The call rests on the fitted dose curve; in most records, active means well fitted curve in the direction sought with a large enough effect; inconclusive means small, poorly fitted or top-dose-only effect, or another doubt; inactive means no such curve, though single readings can be large; an effect the other way counts as inactive or inconclusive. Potency means the concentration at half of the fitted maximal effect.

How did CCOC(=O)c1ccc(Nc2ncccc2[N+](=O)[O-])cc1 do in these assays?
L3MBTL1 block: -24.8%; Sfp PPTase inh: -2.8%; BAZ2B block: 7.94µM*; HP1b chromo inh: inconclusive; JMJD2A Tudor: inconclusive

How did O=C(O)CCn1c(=O)c2cccn2c2cccnc21 do in these assays?
G9a block: -0.2%[59 µM]; BAZ2B block: -0.2%; HP1b chromo inh: 7.6%; JMJD2A Tudor: -18.5%

What do the screens show for `CC(=C\c1ccccc1)/C=C1/SC(=S)N(CCC(=O)O)C1=O`?
G9a block: 5.5%[2.33 µM]; Sfp PPTase inh: inconclusive; BAZ2B block: inconclusive; HP1b chromo inh: 5.5%; JMJD2A Tudor: inconclusive

How did CCC1CCC2(C1)N=C(Nc1nc3ccccc3o1)NC1=C2C(=O)CCC1 (centres undefined) do in these assays?
JMJD2A Tudor: -35.5%

How did Cc1cccc(C(=O)OCC(=O)NC(=O)c2ccccc2)c1O do in these assays?
L3MBTL1 block: 39.0%; G9a block: -1.1%[0.501 µM]; BAZ2B block: 79.4µM*; HP1b chromo inh: 14.5%; JMJD2A Tudor: -4.8%

Results for Oc1c(C(Nc2ccccn2)c2ccccn2)ccc2cccnc12 (centres undefined) ?
L3MBTL1 block: 28.2µM*; G9a block: 31.6µM*; Sfp PPTase inh: 11.4%; BAZ2B block: -113.4%; HP1b chromo inh: 29.2%; JMJD2A Tudor: -22.1%[11.4 µM]

What do the screens show for `COc1ccc(N2CCN(C(=O)c3ccc(C)cc3)CC2)c([N+](=O)[O-])c1`?
L3MBTL1 block: -11.1%; G9a block: inconclusive; Sfp PPTase inh: -2.2%; BAZ2B block: inconclusive; HP1b chromo inh: -31.6%; JMJD2A Tudor: inconclusive

Results for CC1=C(C(=O)Nc2ccc(C)cc2C)C(c2ccc([N+](=O)[O-])cc2)n2ncc(C(=O)Nc3ccc(F)cc3)c2N1 (centres undefined) ?
G9a block: -29.3%[59 µM]; BAZ2B block: 2.0%[57.1 µM]; HP1b chromo inh: 2.2%; JMJD2A Tudor: -12.9%

What do the screens show for `OCC(O)COc1cccc2ccccc12` (centres undefined)?
G9a block: 15.2%[59 µM]; Sfp PPTase inh: -8.6%

How did O=c1c2ccccc2sn1-c1ccc(Cl)c(S(=O)(=O)N2CCOCC2)c1 do in these assays?
HP1b chromo inh: inconclusive; JMJD2A Tudor: 14.1µM*

What do the screens show for `CC(C)CC(=O)NC(=S)NNC(=O)c1ccc(NC(=O)C2CCCCC2)cc1`?
L3MBTL1 block: 8.9%; G9a block: inconclusive; Sfp PPTase inh: 5.0%; BAZ2B block: inconclusive; HP1b chromo inh: -7.5%; JMJD2A Tudor: -27.5%

What do the screens show for `S=C1NCCc2ccc(Cl)cc2C1c1ccccc1Cl` (centres undefined)?
L3MBTL1 block: -8.2%; G9a block: inconclusive; Sfp PPTase inh: 13.1%; BAZ2B block: 44.7µM*; HP1b chromo inh: -26.7%; JMJD2A Tudor: inconclusive

What do the screens show for `O=C(NC1CCCC1)C(c1ccncc1)N(CC1CCCO1)C(=O)Cn1nnc(-c2cccs2)n1` (centres undefined)?
L3MBTL1 block: 5.0%; G9a block: 50.1µM*; Sfp PPTase inh: 6.6%; BAZ2B block: 10.9%; HP1b chromo inh: 22.0%; JMJD2A Tudor: -8.1%

What do the screens show for `CC1(C)CC(=O)C(C(C2=C(O)CC(C)(C)CC2=O)c2cccc(O)c2)C(=O)C1` (centres undefined)?
L3MBTL1 block: 39.1%; G9a block: inconclusive; Sfp PPTase inh: 22.4µM*; BAZ2B block: 3.1%; HP1b chromo inh: 43.7%; JMJD2A Tudor: -11.9%

What do the screens show for `O=C1c2ccccc2C(=O)N1c1cc(=O)c2ccccc2[nH]1`?
JMJD2A Tudor: -25.9%

How did CCCOc1ccc(/C(O)=C2\C(=O)C(=O)N(c3ccccn3)C2c2ccccc2F)cc1C (centres undefined) do in these assays?
G9a block: 79.4µM*; Sfp PPTase inh: 0.6%; BAZ2B block: -11.1%; HP1b chromo inh: -23.4%; JMJD2A Tudor: inconclusive

Assay outcomes deposited in PubChem by National Center for Advancing Translational Sciences (NCATS).
